Assay results as given in PMC4336329 (PLoS ONE, 2015).
In all, about 310,000 compounds went through this assay and about 14,000 (4.5%) showed an effect of 50% or more. Effects have a minus sign here. Shown is part of a subset that was picked to be rich in strong results.

target: human ether-à-go-go-related gene (hERG) potassium channel (human, UniProt Q12809); experiment: primary screen, population patch clamp on CHO cells stably expressing hERG; higher = less effect of the substance
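Also: peak tail current of the secondary pulse compared with the same well before compound.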

human ether-à-go-go-related gene (hERG) potassium channel, sequence (Q12809 whole entry, looked up): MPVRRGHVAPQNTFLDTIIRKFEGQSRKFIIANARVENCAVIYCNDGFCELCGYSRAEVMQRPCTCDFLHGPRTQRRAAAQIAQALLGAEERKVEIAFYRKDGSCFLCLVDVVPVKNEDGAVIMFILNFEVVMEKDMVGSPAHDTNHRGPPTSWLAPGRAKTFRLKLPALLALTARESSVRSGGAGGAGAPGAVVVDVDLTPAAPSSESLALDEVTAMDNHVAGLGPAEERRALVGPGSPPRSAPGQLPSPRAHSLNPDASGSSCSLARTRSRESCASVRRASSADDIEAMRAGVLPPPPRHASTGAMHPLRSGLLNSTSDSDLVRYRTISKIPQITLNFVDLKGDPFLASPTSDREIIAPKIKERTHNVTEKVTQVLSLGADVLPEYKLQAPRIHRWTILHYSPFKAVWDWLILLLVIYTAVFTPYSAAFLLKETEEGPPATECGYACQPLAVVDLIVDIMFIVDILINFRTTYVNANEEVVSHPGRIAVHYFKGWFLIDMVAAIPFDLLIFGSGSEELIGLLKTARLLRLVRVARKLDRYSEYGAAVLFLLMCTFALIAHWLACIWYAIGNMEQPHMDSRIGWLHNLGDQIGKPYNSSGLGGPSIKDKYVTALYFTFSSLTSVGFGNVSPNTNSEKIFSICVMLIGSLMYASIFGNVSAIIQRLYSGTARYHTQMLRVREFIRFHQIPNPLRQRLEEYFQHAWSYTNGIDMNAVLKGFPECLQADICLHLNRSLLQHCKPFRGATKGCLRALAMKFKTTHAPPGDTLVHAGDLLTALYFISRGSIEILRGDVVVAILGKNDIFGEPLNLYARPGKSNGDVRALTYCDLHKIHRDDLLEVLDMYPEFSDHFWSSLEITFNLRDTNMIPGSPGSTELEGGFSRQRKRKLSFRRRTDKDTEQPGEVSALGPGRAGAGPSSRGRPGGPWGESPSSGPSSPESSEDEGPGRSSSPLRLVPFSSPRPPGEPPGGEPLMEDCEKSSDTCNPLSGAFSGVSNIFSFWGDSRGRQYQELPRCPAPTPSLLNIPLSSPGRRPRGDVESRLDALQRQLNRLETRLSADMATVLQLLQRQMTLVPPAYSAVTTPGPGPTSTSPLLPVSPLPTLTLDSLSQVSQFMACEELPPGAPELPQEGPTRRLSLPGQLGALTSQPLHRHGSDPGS

| Structure (SMILES) | hERG current change (%, negative = inhibition) at 10uM [%] |
| --- | --- |
| O=C(CSc1nccc(=O)[nH]1)Nc1cccc(S(=O)(=O)N2CCOCC2)c1 | 4.22 |
| CC1=NNC(=O)C1CC(=O)N/N=C/c1ccc(C)o1 (stereo not shown) | 10.7 |
| O=C(Cc1ccc([N+](=O)[O-])cc1)N/N=C/c1ccc([N+](=O)[O-])o1 | -64.7 |
| CCOc1ccc(NC(=O)CN(C)C(=O)c2cc([N+](=O)[O-])ccc2N2CCCCC2)cc1OCC | -43.9 |
| COc1cc(C2c3c(-c4ccccc4)n[nH]c3C(=O)N2c2ccc(C(=O)O)cc2)ccc1O (stereo not shown) | 8.38 |
| COCCn1nnnc1C(c1ccccc1OC)N1CCN(c2ccccc2)CC1.Cl (stereo not shown) | -4.6 |
| O=C(CCS(=O)(=O)c1ccc(Br)cc1)NC1CCCC1 | 11.6 |
| CCN1CCN(c2nc3ccccn3c(=O)c2/C=C(\C#N)S(=O)(=O)c2ccccc2)CC1 | -42.3 |
| COc1ccc(CNC(=O)N2CCN(c3ccc(F)cc3)CC2)cc1Cl | -26.1 |
| O=C(CCCC(=O)OCC1CCCO1)OCC1CCCO1 (stereo not shown) | 8.27 |
| COc1ccc(C2c3ccc(O)cc3Oc3ncn4nc(-c5ccccn5)nc4c32)cc1OC (stereo not shown) | -71.3 |
| COc1cccc(CCNC(=O)CC2C(=O)NCCN2Cc2ccc(C)o2)c1 (stereo not shown) | 15.7 |
| CCCCn1c(N)c(N(CC(C)C)C(=O)CSC(C)C(=O)Nc2cc(C)on2)c(=O)[nH]c1=O (stereo not shown) | 9.14 |
| COc1ccc(-n2c(C)cc(C(=O)CSc3nnc(-c4ccoc4C)n3C)c2C)cc1 | -31.1 |
| Oc1cc2c(cc1CN1CCN(c3ccc(F)cc3)CC1)OCO2 | -1.5 |
| N#Cc1ccc(CSc2nnc(-c3ccncc3)n2CCc2ccccc2)cc1 | -74.1 |
| Cc1ccc(C)c(OCC(=O)N2CCN(C(=O)c3ccco3)CC2)c1 | -8.23 |
| COc1ccc(N(CC(O)Cn2nnc3ccccc32)S(=O)(=O)c2ccc(C)cc2)cc1 (stereo not shown) | -64.6 |
| Cc1nc([N+](=O)[O-])c(N2CCOCC2)n1Cc1ccccc1 | 9.64 |
| O=C(CSC1=NCCS1)Nc1ccc(S(=O)(=O)NC2CCCCC2)cc1 | -8.65 |
| Nc1sc(-c2ccccc2)c(Cc2ccccc2)c1C(=O)O | -2.59 |
| Cl.O=C(Nc1cc(F)cc(F)c1)c1ccc(NCCCN2CCCCCC2)c([N+](=O)[O-])c1 | -72.1 |
| CCOc1nc(Nc2ccc([N+](=O)[O-])cc2)nc(NC(C)(C)C)n1 | 12.2 |
| Cn1c(=O)c2c(nc(CN3CCc4ccccc4C3)n2Cc2ccc(Cl)cc2)n(C)c1=O | 0.125 |
| O=C(O)CC(c1ccc(Cl)cc1)N1C(=O)CCC1=O (stereo not shown) | -7.96 |

| Structure (SMILES) | hERG current change (%, negative = inhibition) at 10uM [%] |
| --- | --- |
| Cc1ccc(Cn2c(=N)c(S(=O)(=O)c3ccc(C)cc3)cc3c(=O)n4ccccc4nc32)cc1 | 17.7 |
| Cn1c(=O)c2c(nc(CN3CCN(Cc4ccccc4)CC3)n2Cc2ccc(Cl)cc2)n(C)c1=O | -68 |
| Cc1nc2sccn2c(=O)c1S(=O)(=O)N1CCN(c2cccc(Cl)c2)CC1 | -0.478 |
| CCC(Cc1ccccc1)NC(=O)/C=C/c1ccco1 (stereo not shown) | 9.2 |
| Cc1ccc2cc(CN(Cc3ccco3)S(=O)(=O)c3c(C)ccc4nsnc34)c(=O)[nH]c2c1 | 2.82 |
| O=[N+]([O-])c1ccc(N2CCCCC2)cc1 | -16.5 |
| CN(CC(O)CN)CC(O)CN1CCCCC1.Cl (stereo not shown) | 4.64 |
| CC(C)=CCN1CCN(Cc2cn(C(C)C)c3ccccc23)CC1CCO (stereo not shown) | -10.5 |
| COc1ccc(Cl)cc1NC(=O)CN(C)C(=O)c1cn(-c2ccccc2)nc1-c1cccnc1 | -59.9 |
| O=C(Nc1ccccc1C(=O)N1CCCCC1)c1cc(F)c(F)cc1Cl | 1.47 |
| CCCc1cc(NCCN(C)C)n2c(nc3ccccc32)c1C#N | -7.73 |
| CCN(CC(=O)NCc1ccc(F)cc1)C(=O)Cc1ccc(OC)cc1 | -63.5 |
| COc1ccccc1NC(=O)COn1nnc2ccc(S(=O)(=O)N3CCOCC3)cc21 | 4.92 |
| COc1ccc2c(Cl)c(-c3nnc(SCC(=O)c4ccccc4)n3C)sc2c1 | 8.28 |
| COc1ccc(C(=O)CCc2ccccc2)cc1 | 9.03 |
| COc1cc(CNCc2ccc(OC)cc2OC)cc(OC)c1.O=C(O)C(=O)O | -29.5 |
| Cc1nc2c(c(C)nn2-c2ccccc2)c(C)c1CCC(=O)Nc1ccc(CN2CCCC2)cc1 | -61 |
| CC1CCN(C(=O)CSc2nc(=O)n3ccccc3n2)CC1 | 8.67 |
| CCC(C(=O)NCCc1ccccc1OC)n1nc(C)c2c(C)n(-c3ccccc3)nc2c1=O (stereo not shown) | -30 |
| Cc1ccc(OCC(=O)Nc2ccccc2F)cc1 | -0.548 |
| CCOc1ccc(N2C(=O)CC(N(CCc3ccc(OC)cc3)C(=O)c3cccc(F)c3)C2=O)cc1 (stereo not shown) | -63 |
| Cc1cccc(NC(=O)C(Cc2ccccc2)n2cccc2)c1 (stereo not shown) | -51.2 |
| CCn1c(=O)c(CCC(=O)N2CCN(c3ccccn3)CC2)c(C)c2c(C)nn(-c3ccccc3)c21 | -17.8 |
| Nc1c(C(=O)NCCN2CCOCC2)c2nc3ccccc3nc2n1-c1ccc2c(c1)OCO2 | -33.5 |
| COC(=O)c1ccccc1S(=O)(=O)N1CCC(C(=O)OC(C)C(=O)Nc2ccc(NC(C)=O)cc2)CC1 (stereo not shown) | -14.6 |

| Structure (SMILES) | hERG current change (%, negative = inhibition) at 10uM [%] |
| --- | --- |
| C/C(=N\NC(=O)Cc1ccccc1)c1cccs1 | -4.86 |
| O=C(CNc1n[nH]c(=O)[nH]c1=O)N/N=C/c1ccccc1 | 2.89 |
| COCC(=O)N/N=C\c1cccc(OC)c1OC/C=C/c1ccccc1 | -15.6 |
| C[C@H]1CN=C(N(C)C)N1CCc1ccccc1 | 6.72 |
| O=[N+]([O-])c1ccc2c(c1N1CCCCC1)=NC1(CCCCC1)[N+]=2[O-] | -8.78 |
| O=C(CCc1ccccc1)Nc1ccncc1 | -56.8 |
| CN(C)c1ccc(-c2nnc(SCC3CCCO3)n2C)cc1 (stereo not shown) | 5.24 |
| COc1ccc(C(=O)N2CCN(c3cccc(Cl)c3)CC2)c(OC)c1 | -44.6 |
| CN(CC(=O)Nc1ccc(Cl)cc1F)C1CCS(=O)(=O)C1 (stereo not shown) | -20.6 |
| O=C(Nc1ccncc1)c1cc2ccccc2cc1O | 5.89 |
| COC(=O)c1c(NC(=O)c2cccnc2Cl)sc(C(=O)N(C)C)c1C | -6.44 |
| CN1CCN(CC(=O)Nc2ccc(OCc3ccccc3)cc2)CC1.Cl | -9.11 |
| CN1CCN(C(=O)C2=C[C@@H](c3coc4ccccc4c3=O)C[C@@H](OCc3ccc(CO)cc3)O2)CC1 | -22.5 |
| CC(C)N1CCC(N2CCN(Cc3nc4ccccc4s3)CC2CCO)CC1 (stereo not shown) | -33.4 |
| Cn1c(OCc2cccnc2)nc2c1c(=O)n(Cc1ccc(Br)cc1)c(=O)n2C | -57.3 |
| Cc1sc2nc(CSc3ccccc3)nc(NCCN(C)C)c2c1C | -72.2 |
| CCOC(=O)c1c(NC(=O)C[n+]2ccc(Cc3ccccc3)cc2)sc(C)c1C.[Cl-] | -43.5 |
| O=C(O)C(=O)O.Oc1ccccc1CN1CCN(C(c2ccccc2)c2ccccc2)CC1 | 17 |
| O=C(O)c1cccc(CSc2nnc(Cc3ccccc3)o2)c1 | -5.18 |
| Clc1ccc2[nH]c3c(NCCCN4CCOCC4)ncnc3c2c1 | -69.9 |
| COc1cc2occc2c2oc(=O)ccc12 | 0.24 |
| COc1ccccc1CNc1cc(CSc2ccc(Cl)cc2)nc(C)n1 | -0.554 |
| O=C(c1ccc2ccccc2n1)N1CCN(c2ccccc2Cl)CC1 | -64.8 |
| COc1ccc(-c2cn[nH]c2-c2ccc(OC)cc2)cc1 | 8.51 |
| CCOC(=O)CNC(=O)CSc1ccc(-c2nc3ccccc3[nH]2)cn1 | -6.35 |

| Structure (SMILES) | hERG current change (%, negative = inhibition) at 10uM [%] |
| --- | --- |
| CC(C)CN(C(=O)CSc1nn(-c2ccc(Cl)cc2)c(=S)s1)C1CCS(=O)(=O)C1 (stereo not shown) | -20.1 |
| Cc1ccc(NC(=O)Cn2c(-c3ccc(F)cc3)cnc2SCC(=O)Nc2c(C)cccc2C)cc1 | 16 |
| O=C(Nc1nccs1)c1ccc(COc2ccccc2Br)o1 | -6.85 |
| COC(=O)CSc1nn(-c2ccc(F)cc2)c(=S)s1 | -2.71 |
| O=C(NNC(=O)c1cnccn1)c1ccc(Cl)cc1 | 10.1 |
| Cc1c(C)n(C)c2ccc(C(=O)N3CCN(c4ccccc4)CC3)cc12 | -5.05 |
| CN1CCN(CCc2nc3cc(NC(=O)COc4ccccc4)ccc3n2C)CC1 | -32.6 |
| CC1CC(C)CN(C(=O)CCCn2c(=O)c3cccn3c3cccnc32)C1 (stereo not shown) | -11 |
| S=c1[nH]cnc2scc(-c3ccc(Br)cc3)c12 | 0.154 |
| CCCCOC1CC(c2ccc(OCc3ccc(OC)cc3)c(OC)c2)N(C)O1 (stereo not shown) | 3.47 |
| CCc1cccc(NC(=O)CCc2c(C)nn(-c3ccc(N4CCOCC4)nn3)c2C)c1 | -51.4 |
| C/C(=N/NC(=O)CNC(=O)Cc1ccc(Cl)cc1)c1ccco1 | 4.04 |
| C=CCNC(=O)/C(=C\c1ccc(Br)cc1)NC(=O)c1ccccc1OC | -51.8 |
| CCOC(=O)c1c(NC(=O)CSc2nnc(Cc3ccccc3)o2)sc(C)c1C | 13.8 |
| COc1ccccc1C(=O)NCCCNc1ccc([N+](=O)[O-])cc1 | -19.2 |
| Cc1cccc(CSCCNC(=O)CSCc2ccc([N+](=O)[O-])cc2)c1 | -47.8 |
| Cc1ccc(C(c2sc3nc(C)nn3c2O)N2CC(C)OC(C)C2)cc1 (stereo not shown) | 13.3 |
| Fc1ccccc1C1CCN(Cc2nc(CC3CC3)no2)C1 (stereo not shown) | 2.1 |
| CCOc1ccc(-n2cnnn2)cc1S(=O)(=O)NCc1ccccc1 | -71 |
| CC(=O)Nc1cc(C)nn1-c1nc(C)cc(C)n1 | 25.4 |
| CC(C)(C)[C@H]1CCC(=O)N([C@H](CSc2ccccc2)Cc2ccccc2)CC1 | -3.06 |
| CC1=C(C(=O)OCC2CCCO2)C(c2cccc(C(F)(F)F)c2)C2=C(CC(c3ccco3)CC2=O)N1 (stereo not shown) | 6.09 |
